Compound activity as filed in PubChem.
Rpn11 block: Rpn11 (PSMD14) deubiquitinase inhibitors, primary screen, biochemical, fluorescence polarization, uHTS. actives 0.59% (n = 360,000). inhibition, % at 20 µM. human 26S proteasome, Ub4-pepOG fluorescence polarization; 20S core pre-blocked with epoxomicin;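 active means inhibition at 20 µM, scaled to each plate's controls, above about 33%, limit read from the data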
Target sequence (O00487 whole entry, looked up): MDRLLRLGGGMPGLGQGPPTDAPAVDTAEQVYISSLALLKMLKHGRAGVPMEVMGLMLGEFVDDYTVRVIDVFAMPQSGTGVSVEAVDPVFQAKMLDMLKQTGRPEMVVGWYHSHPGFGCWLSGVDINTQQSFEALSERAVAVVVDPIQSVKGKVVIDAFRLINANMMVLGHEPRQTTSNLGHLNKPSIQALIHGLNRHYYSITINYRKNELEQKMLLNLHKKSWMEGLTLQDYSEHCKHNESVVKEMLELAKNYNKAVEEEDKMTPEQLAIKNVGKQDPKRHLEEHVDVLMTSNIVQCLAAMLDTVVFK
dFosB act: activators of delta FosB homodimer, primary screen, biochemical, fluorescence polarization, TAMRA-CDK5 oligo, single point. Protein FosB (Mus musculus), P13346. purified delta FosB; percent of positive-control signal above neutral wells. activation, % at 25 µM. actives 0.99% (n = 340,000);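 active means mean activation above about 17%, with every replicate also reaching it, limit read from the data, passing the limit was not always enough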
ZTA counter: blocks Epstein-Barr virus ZTA, an EBNA-1 counter-screen. AID 2234. inhibition, % at 11 µM. ZTA-DNA binding, fluorescence polarization. actives 0.15% (n = 320,000); in the data active means inhibition above about 33%
TPT1 inh: Candida albicans TPT1 enzyme inhibitors, primary screen, biochemical, fluorescence polarization. tRNA 2'-phosphotransferase TPT1 (Candida albicans SC5314). recombinant caTPT1, FP RNA substrate dephosphorylation. inhibition, % at 5 µM. actives 0.81% (n = 300,000). AID 1962, 2009;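 active means inhibition above the mean of all tested compounds plus 3 SD, set per screening campaign, cut at about 24% in these data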;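 further: plate controls were DMSO alone for no effect and ferristatin control at 100 nM for full effect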
NR3A LBD binder: binders of NR3A ligand-binding domain, primary screen, biophysical, differential scanning fluorimetry, uHTS. Glutamate receptor ionotropic, NMDA 3A (GRIN3A) ligand-binding domain. NR3A LBD differential scanning fluorimetry, Tm shift; 0% = protein alone, 100% = glycine-bound protein. Tm shift relative to glycine control, % at 25 µM. actives 2.5% (n = 340,000);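 active means melting temperature shift of at least 10% of the positive control shift, at one fixed dose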
EBNA-1 inhibitor: EBNA-1 DNA-binding inhibitors, primary screen, biochemical, fluorescence polarization; actives 0.34% (n = 300,000); inhibition, % at 14.8 µM; in the data active means inhibition above about 28%
caTPT1 confirm: Candida albicans TPT1 inhibitors, confirmation, biochemical, fluorescence polarization, triplicate | recombinant caTPT1, RNase T1 coupled | actives 74% (n = 2,400) | inhibition, % at 5 µM | AID 2149, 2009 | shares compounds with TPT1 inh;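 active means inhibition above the primary screen limit, the mean inhibition of all tested compounds plus 3 SD, cut at about 25% in these data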
RNase T1 counter: RNase T1 inhibitors, counter-screen for TPT1 inhibitor project, biochemical, fluorescence polarization; shares compounds with TPT1 inh; RNase T1 cleavage, 1536-well; inhibition, % at 5 µM; actives 83% (n = 2,400);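 active means inhibition above the solvent-only control well mean plus 3 SD, limit set per screening run, cut at about 23% in these data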;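 further: plate controls were DMSO wells with enzyme for no effect and wells without RNase T1 for full effect; inhibitors block cleavage so intact labeled substrate keeps polarization high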
Target sequence (P00651 whole entry, looked up): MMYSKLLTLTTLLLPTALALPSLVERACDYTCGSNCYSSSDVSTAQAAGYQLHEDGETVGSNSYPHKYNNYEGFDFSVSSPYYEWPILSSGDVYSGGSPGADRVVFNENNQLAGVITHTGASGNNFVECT
Starred values were filed as active, the others as inactive; nt = not tested or not shown. Most compounds without a hit are left out; they make up all but 4.5% or so of the library.

SMILES	Rpn11 block	dFosB act	ZTA counter	TPT1 inh	NR3A LBD binder	EBNA-1 inhibitor	caTPT1 confirm	RNase T1 counter
COc1ccc(CC(=O)NNC(=O)COc2ccc(F)cc2)cc1S(=O)(=O)N1CCOCC1	6	0	nt	nt	-4	nt	nt	nt
O=C(O)c1cccc(-c2ccc(/C=N/Nc3ccc([N+](=O)[O-])cc3)o2)c1	nt	-7	7	124*	12*	4	126*	120*
COc1ccc(Br)cc1S(=O)(=O)N(CC(=O)N1CCOCC1)c1ccccc1	9	1	10	43*	1	-3	6	10
Cc1ccc(NC(=O)c2ccc(NCCCN3CCOCC3)c([N+](=O)[O-])c2)cc1Cl	7	12	14	-2	-7	15	nt	nt
O=C(O)CCCC(=O)N1CCN(c2nc(-c3ccccc3Cl)c3cc(Br)ccc3n2)CC1	9	9	9	-2	-6	10	nt	nt
O=C1S/C(=C/c2ccc(N3CCOCC3)o2)C(=O)N1Cc1c(F)cccc1Cl	nt	-6	3	139*	-4	-1	177*	162*
CC(Sc1ncc(C(F)(F)F)cc1Cl)C(=O)NCC1CCCO1 (stereo not given)	1	-1	6	6	0	-4	nt	nt
CCOc1ccc(NC(=O)c2ccc(NC(=O)CSc3nc4ccccc4c(=O)[nH]3)cc2)cc1	3	-1	-3	53*	9	6	0	2
COc1cccc([C@@H]2CC=C(C(=O)O)[C@H](c3ccc(Br)cc3)N2S(=O)(=O)c2ccc(C)cc2)c1	7	-20	nt	nt	-4	nt	nt	nt
Cc1ccccc1NC(=O)Nc1cccs1	10	-12	-16	0	-13	-5	nt	nt
CCOC(=O)C1CCCN(C2=NC(=O)/C(=C/c3ccc(N(C)C)cc3)S2)C1 (stereo not given)	nt	-10	-24	128*	0	-7	130*	126*
NCC(=O)Nc1ccc(Cl)cc1C(=O)c1ccc[nH]1	4	-6	nt	nt	1	nt	nt	nt
CC1CCN(C(=O)C2CCN(S(=O)(=O)c3cccc4nonc34)CC2)CC1	-1	-5	-4	42*	-2	-2	2	7
COc1ccc(OC)c(/C=C2\SC(=S)N(Cc3cccnc3)C2=O)c1	-67	4	0	65*	-5	3	68*	77*
CCCN(CCC)C1=N/C(=C\c2ccco2)C(=O)N1c1ccccc1	12	0	4	26*	7	4	15	22*
Cc1cc(=O)oc(C)c1C(=O)Nc1ccc2ncccc2c1	-42	-8	16	25*	-2	2	35*	45*
Cc1ccc(C(=O)CSc2nn3c(=O)c(C(C)(C)C)nnc3s2)cc1	6	-11	1	32*	-3	9	3	6
Cc1ccc(NC(=O)CCNS(=O)(=O)c2ccc(OC(F)(F)F)cc2)c(O)c1	-2	-7	6	1	-3	7	nt	nt
COc1ccc(N=C2O/C(=C/c3sc(=S)n(CC4CCCO4)c3O)N=C2C#N)cc1 (stereo not given)	nt	nt	-6	45*	3	-11	52*	61*
Cc1c2cnn(CC(=O)NCCCN3CCCCC3C)c(=O)c2c(C)n1Cc1ccccc1 (stereo not given)	30	6	-2	24*	-4	-2	36*	44*
NNC(=O)c1oc2nc(-c3cccs3)cc(-c3ccco3)c2c1N	17	-34	0	50*	nt	-2	47*	57*
N#CC1CC(c2ccc([N+](=O)[O-])cc2)=NN1c1ccc([N+](=O)[O-])cc1 (stereo not given)	nt	-6	10	73*	20*	11	91*	97*
O=C1/C(=C/N(C(=O)c2ccco2)c2ccc(Cl)cc2)Sc2ccccc21	16	-3	16	69*	3	0	70*	82*
COCCCNC(=O)c1cc2cc(Br)ccc2oc1=O	4	7	0	-1	-2	6	nt	nt
CCOc1ccc2nc(N3C(=O)/C(=C/c4ccccc4)NC3=S)sc2c1	nt	-9	4	26*	-2	6	35*	45*
SMILES	Rpn11 block	dFosB act	ZTA counter	TPT1 inh	NR3A LBD binder	EBNA-1 inhibitor	caTPT1 confirm	RNase T1 counter
COc1cc(N2CCCC2)c(OC)cc1/C=C(/C#N)c1ccc(F)cc1	nt	-10	1	143*	1	-5	132*	134*
Cc1csc(NC(=O)c2sc3nc(-c4cccs4)ccc3c2N)n1	nt	nt	8	27*	28*	-7	26*	41*
COc1ccc(C2NC3=C(CCCC3)C(C#N)(C#N)C2(C#N)C#N)cc1 (stereo not given)	nt	nt	-2	33*	nt	-8	34*	47*
O=C(CN1CCN(S(=O)(=O)c2ccc(Br)cc2)CC1)N/N=C/c1ccc(Br)s1	4	-7	-9	30*	-22	2	14	16
O=C(O)c1ccc(/C=C/c2nc3ccccc3c(=O)[nH]2)cc1	-2	-5	-3	-4	2	7	nt	nt
O=C(CC12CC3CC(CC(C3)C1)C2)Nc1ccccc1N1CCOCC1	0	-4	-21	2	-1	1	nt	nt
CC(C)N1CCc2c(sc(N)c2C#N)C1	30	-4	-13	30*	-1	13	42*	48*
CC[n+]1c(/C=C/N(C)c2ccccc2)oc2ccc(F)cc21	nt	-6	-1	55*	-2	7	72*	81*
CC(C)Oc1ccc(C2C(C#N)=C(N)Oc3c2oc(CO)cc3=O)cc1 (stereo not given)	0	3	2	36*	1	-6	5	6
CC(=O)NC1=NC(=O)/C(=C/c2cn(C(C)=O)nc2-c2ccccc2)S1	40	-12	-16	31*	2	-6	35*	47*
